The record followed here is PubChem BioAssay (NCATS).

Each structure is given as a SMILES string. Records with an inconclusive call do not appear. Values without a mark were called inactive. Active and inactive are the calls of the source. Unless noted, calls follow the shape of the full dose curve.

Test [1] can be described thus: Primary qHTS for Huh7 cytotoxicity: counterscreen for inhibitors of MERS-S pseudotyped particle cell entry (AID 1479147; as to activity change, negative = cytotoxicity: % is scaled to controls: 0 for no effect and ±100 for the full control effect). (In general: qHTS replaces the single test concentration by a dilution series.)
Test [2] in a line: Primary qHTS for inhibitors of MERS-S pseudo-typed particle cell entry (AID 1479149). Also: nearly all actives have a fitted effect of over 60% in size.
Test [3] is described as follows: Primary qHTS for Vero E6 cytotoxicity: counterscreen for inhibitors of SARS-S pseudo-typed particle cell entry (AID 1479150). As to activity change, negative = cytotoxicity: % is scaled to controls: 0 for no effect and ±100 for the full control effect.
A short description of test [4]: Confirmatory qHTS for activators (rescue) of SARS-CoV-2 Cytopathic Effect (CPE) (AID 1508606). Also: potency is read from the fitted curve at half-maximal effect; nearly all actives have a fitted effect of over 70% in size.
Test [5] is described as follows: Primary qHTS for inhibitors of La Crosse Virus (LACV) - induced cell death in SH-SY5Y cells (AID 1508616; active = well fitted curve in the direction sought with a large enough effect; an effect the other way counts as inactive or inconclusive;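 also: top concentration of the series differs between compounds; 0% = infected DMSO wells and 100% = uninfected DMSO wells; higher means more rescue of cells from virus-induced death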). The method in brief: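 SH-SY5Y, 6000 cells/well; cpd via pin tool in DMSO; LACV 0.01 MOI; 6 d 37C 5% CO2; ATPLite, 5 min RT; luminescence normalized to ±virus DMSO controls.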
For test [6], the target named is Calcium and integrin-binding protein 1 (Homo sapiens) (UniProt Q99828). Kind of test: Primary qHTS for Identification of Calcium Integrin Binding Protein 1 (CIB1) Competitor (AID 1508620; active = well fitted curve in the direction sought with a large enough effect; an effect the other way counts as inactive or inconclusive; also: top concentration of the series differs between compounds; % is scaled to controls: 0 for no effect and ±100 for the full control effect). The method, boiled down: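 Fluorescence polarization competition: GST-tagged CIB1 (1 uM final) preincubated with compound 15 min at room temperature, then FITC-labelled alphaIIb peptide (100 nM final) added. After 15 min at room temperature, polarization read at Ex 480/Em 540.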

Test [7] in a line: Primary qHTS for small molecule stabilizers of the endoplasmic reticulum resident proteome: Secreted ER Calcium Modulated Protein (SERCaMP) assay (AID 1508630; active = well fitted curve in the direction sought with a large enough effect; an effect the other way counts as inactive or inconclusive; also: % is scaled to controls: 0 for no effect and ±100 for the full control effect). The method in brief: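 The SH-SY5Y reporter protocol was run at 3 concentrations up to 38.3 uM (primary) or 11 concentrations (follow-up): 16 h compound, 100 nM thapsigargin for 4 h, then extracellular luciferase luminescence.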

The nature of test [8]: A High-Content qHTS Against Drug Library for the Identification of Small Molecules that Inhibit DYT1 Early Onset Primary Dystonia-Associated Cell Pathology (AID 1645839). Also: series mostly up to about 46 µM. The method, boiled down: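 Cells were seeded and left for 24 h, then dosed with compound alongside tetracycline induction of mutant EGFP-TorsinA. They were incubated for 48 h, fixed in 4% paraformaldehyde, permeabilized and imaged for mislocalization (%pathology) and cell count.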

Test [9] addresses Cytochrome P450 2D6 (Homo sapiens) (UniProt P10635). Kind of test: Cytochrome P450 family 2 subfamily D member 6 (CYP2D6) small molecule antagonists: luciferase biochemical (cell-free) qHTS assay (AID 1645840; active = well fitted curve in the direction sought with a large enough effect in the repeat runs; an effect the other way counts as inactive or inconclusive; also: nearly all actives have a fitted effect of over 55% in size; also: potency is read from the fitted curve at half-maximal effect). The method in brief: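 P450-Glo CYP2D6 system: proluciferin substrate converted by enzyme to luciferin, read by luminescence proportional to activity. Enzyme-substrate mix with compound 10 min at room temperature, then NADPH regeneration 1 h before detection reagent.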

Test [10] in a line: Confirmatory qHTS for VERO E6 Cytotoxicity Assay: Counterscreen for SARS-CoV-2 CPE Assay (AID 1508605). Also: series mostly up to about 20 µM; % is scaled to controls: 0 for no effect and ±100 for the full control effect; nearly all actives have a fitted effect of over 60% in size.

Chain of Cytochrome P450 2D6 (Homo sapiens) (P10635 whole entry, looked up): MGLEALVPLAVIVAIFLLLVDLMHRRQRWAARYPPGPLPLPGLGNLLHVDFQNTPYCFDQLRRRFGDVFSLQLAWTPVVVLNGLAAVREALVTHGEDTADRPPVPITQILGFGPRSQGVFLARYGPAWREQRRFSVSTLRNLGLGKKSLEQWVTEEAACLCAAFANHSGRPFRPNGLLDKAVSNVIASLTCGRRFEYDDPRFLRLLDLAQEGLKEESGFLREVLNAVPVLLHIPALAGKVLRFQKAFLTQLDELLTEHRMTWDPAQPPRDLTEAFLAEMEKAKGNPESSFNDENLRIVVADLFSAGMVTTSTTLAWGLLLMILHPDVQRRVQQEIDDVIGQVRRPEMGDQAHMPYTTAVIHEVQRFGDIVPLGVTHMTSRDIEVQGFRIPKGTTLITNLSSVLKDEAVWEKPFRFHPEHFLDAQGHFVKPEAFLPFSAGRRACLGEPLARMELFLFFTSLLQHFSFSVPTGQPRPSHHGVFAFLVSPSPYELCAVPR
Chain of Calcium and integrin-binding protein 1 (Homo sapiens) (Q99828 whole entry, looked up): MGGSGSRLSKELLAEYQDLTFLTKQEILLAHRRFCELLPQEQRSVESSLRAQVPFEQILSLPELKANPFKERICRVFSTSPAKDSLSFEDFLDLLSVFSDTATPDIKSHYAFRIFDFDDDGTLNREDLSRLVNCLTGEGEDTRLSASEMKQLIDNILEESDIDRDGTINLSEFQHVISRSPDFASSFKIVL

On to `CCCCN1CCCC[C@H]1C(=O)Nc1c(C)cccc1C`, for which the Potency entry in [1], in test [2] and in test [3] was “inactive” in each case.

As for `c1ccc(CC2=NCCN2)cc1`, the Potency result in test [1], in test [2] and in test [3] was “inactive” each time.

`CC(Oc1c(Cl)cccc1Cl)C1=NCCN1` (stereo unspecified): the Potency result in test [1], in test [2] and in [3] was “inactive” in each case.

Turning to `CN1CCC(=C2c3ccccc3CCc3cccnc32)CC1`, the Potency result in [1], in [2] and in test [3] was “inactive” in each case.

For `CN1CCN(c2cc3c(cc2F)c(=O)c(C(=O)O)cn3-c2ccc(F)cc2)CC1`, the Potency result in test [1], in test [2] and in test [3] was “inactive” in each case.

`Nc1ccn([C@H]2CC[C@@H](CO)O2)c(=O)n1`: the Potency result in [1], in test [2] and in [3] was “inactive” throughout.

In the case of `CCOC(=O)c1cc(=O)c2c(OCC(COc3cccc4oc(C(=O)OCC)cc(=O)c34)OC(=O)[C@@H](N)CCCCN)cccc2o1`, the Potency result in [1], in [2] and in test [3] was “inactive” each time.

Take `CCCCC(CC)COC(=O)C(C#N)=C(c1ccccc1)c1ccccc1` (stereo unspecified): the Potency result in test [1], in test [2] and in [3] was “inactive” throughout.

As for `NS(=O)(=O)c1cc(C(=O)O)c(NCc2ccco2)cc1Cl`, the Potency result in test [1], in [2] and in [3] was “inactive” throughout.

Turning to `CCc1ccc(C(=O)C(C)CN2CCCCC2)cc1` (stereo unspecified), the Potency result in test [1], in [2] and in [3] was “inactive” throughout.

As for `CCN[C@@H]1C[C@H](N)[C@@H](OC2OC(CN)=CCC2N)[C@H](O)[C@H]1O[C@H]1OC[C@](C)(O)[C@H](NC)[C@H]1O` (stereo partly specified), the activity change, negative = cytotoxicity is -16.5% [at 0.573 µM] in test [1] and -4.98% [at 0.573 µM] in test [3]. Besides, the outcome in test [2] is “inactive [at 0.573 µM]”.

Regarding `CCOC(=O)c1ccc(OC(=O)CCCCCN=C(N)N)cc1`, the Potency entry in test [1], in test [2] and in test [3] was “inactive” throughout.

In the case of `COc1ccnc2c1CCCCC2S(=O)c1nc2ccccc2[nH]1` (stereo unspecified), the Potency entry in test [1], in test [2] and in test [3] was “inactive” each time.

Regarding `CN(C)[C@@H](CCOc1cccc2ccccc12)c1ccccc1`, in test [4], the Potency is 10 µM (active).

In the case of `CN1CCC(=C2c3ccccc3CCc3sccc32)CC1`, in test [4], the Potency was 11.2 µM (active).

Turning to `Cc1nnc2n1-c1sc(CCc3ccc(CC(C)C)cc3)cc1C(c1ccccc1Cl)=NC2C` (stereo unspecified), in test [5], the outcome was inactive. Further, in [6], the Potency result was “inactive”.

For `C#C[C@]1(O)CC[C@H]2[C@@H]3CCC4=CC(=O)CCC4=C3C=C[C@@]21CC`, the call in [5], in test [7] and in test [8] was inactive. Also, the Potency result in [6] was “inactive”. Besides, the Potency in [9] is 0.977 µM (active).

In the case of `CCCCCCCCCCCCOS(=O)(=O)O`, in [9], the Potency entry is “inactive”.

`C[C@@H](CN(C)C)CN1c2ccccc2Sc2ccccc21`: the Potency result in test [1], in test [3] and in test [10] was “inactive” throughout.

For `COc1ccc2c(c1)c(CC(=O)O)c(C)n2C(=O)c1ccc(Cl)cc1`, the Potency result in [1] and in test [3] was “inactive” each time.

In the case of `O=C(NCC1CN(c2ccc(N3CCOCC3=O)cc2)C(=O)O1)c1ccc(Cl)s1` (stereo unspecified), the Potency entry in test [1] and in test [3] was “inactive” throughout.

In the case of `Cc1ccc(Cl)c(OCC(O)CNC(C)(C)C)c1` (stereo unspecified), the Potency entry in [1] and in test [3] was “inactive” in each case.

In the case of `CN1[C@@H]2CC[C@H]1CC(OC(=O)c1c[nH]c3ccccc13)C2` (stereo partly specified), the Potency result in [1] and in [3] was “inactive” each time.

For the compound `Clc1ccc(C(Cn2ccnc2)OCc2ccsc2Cl)c(Cl)c1` (stereo unspecified), the Potency entry in test [1] and in test [3] was “inactive” each time.

In the case of `CN1CC(=O)N2[C@H](c3ccc4c(c3)OCO4)c3[nH]c4ccccc4c3C[C@@H]2C1=O`, the Potency result in [1] and in test [3] was “inactive” each time.

In the case of `CN(C)CCOC1=Cc2ccccc2Sc2ccc(Cl)cc21`, the Potency result in test [1] and in [3] was “inactive” in each case.

For `CCCOC(C(=O)OC1CCN(C)CC1)(c1ccccc1)c1ccccc1`, the Potency result in [1], in test [3] and in test [10] was “inactive” in each case.

Consider `Clc1ccc(Cn2c(CN3CCCC3)nc3ccccc32)cc1`, for which the Potency entry in test [1] and in test [3] was “inactive” each time.

Consider `CN1CCCCC1CCN1c2ccccc2Sc2ccc(S(C)=O)cc21` (stereo unspecified), for which the Potency entry in test [1], in [3] and in [10] was “inactive” in each case.

As to `COc1ccccc1N1CCN(CC(O)COc2cccc3ccccc23)CC1` (stereo unspecified), the Potency entry in test [1] and in test [3] was “inactive” throughout.

Turning to `CO[C@@H]1[C@@H](O[C@@H]2O[C@H](C)[C@@H](O[C@H]3C[C@@](C)(O)[C@@H](O)[C@H](C)O3)[C@H](N(C)C)[C@H]2O)[C@@H](CC=O)C[C@@H](C)[C@@H](O[C@@H]2CC[C@H](N(C)C)[C@@H](C)O2)/C=C/C=C/C[C@@H](C)OC(=O)C[C@H]1OC(C)=O`, the Potency entry in [1], in [3] and in [10] was “inactive” in each case.

For `CC(C)(C)c1ccc(C(=O)CCCN2CCC(OC(c3ccccc3)c3ccccc3)CC2)cc1`, the Potency result in test [1] and in [3] was “inactive” in each case.

In the case of `COc1cc(N)c(Cl)cc1C(=O)NC1CCN(Cc2ccccc2)CC1`, the Potency result in test [1] and in [3] was “inactive” throughout.

On to `C#C[C@]1(OC(C)=O)CC[C@H]2[C@@H]3CCC4=C[C@@H](OC(C)=O)CC[C@@H]4[C@H]3CC[C@@]21C`, for which the Potency result in [1] and in test [3] was “inactive” in each case.

As to `O=C(CCCN1CC=C(n2c(=O)[nH]c3ccccc32)CC1)c1ccc(F)cc1`, the Potency result in test [1] and in test [3] was “inactive” throughout.

As to `CCN(CC)CCOCCOC(=O)C1(c2ccccc2)CCCC1`, the Potency entry in [1] and in [3] was “inactive” each time.

In the case of `COc1ccc2c(c1)C(=O)N(CCc1ccc(S(=O)(=O)NC(=O)NC3CCCCC3)cc1)C(=O)C2(C)C`, the Potency result in test [1] and in test [3] was “inactive” each time.

On to `COc1cccc(CCc2ccccc2OCC(CN(C)C)OC(=O)CCC(=O)O)c1` (stereo unspecified), for which the Potency result in test [1], in [3] and in test [10] was “inactive” in each case.

`CCCCc1cc2ccccc2c(OCCN(C)C)n1`: the Potency entry in test [1] and in test [3] was “inactive” throughout.
